BLM inh: inhibitors of human Bloom syndrome helicase BLM; recombinant BLM DNA unwinding, fluorescence dequenching; Potency, µM (highest dose often 56.1 µM), without a hit: at the top dose activity change, negative = inhibition, hits mostly inhibitors; actives 0.2% (n = 350,000);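 also: plate controls were vehicle for no effect and no enzyme for full effect; nearly all actives have a fitted effect of over 35% in size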
RECQ1 inh: blocks DNA unwinding by human RECQ1; P46063; RECQ1 DNA unwinding, red fluorescence kinetic read; Potency, µM (highest dose often 57.3 µM), inactives show at the top dose activity, negative = inhibition, hits mostly inhibitors; actives 0.54% (n = 240,000); AID 2549;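 also: plate controls were vehicle for no effect and no enzyme for full effect; nearly all actives have a fitted effect of over 30% in size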
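RECQ1T1 50 nM; forked duplex (20 bp + 30-nt ss tails) 200 nM, ATP 2 mM final; pH 8.0, 2 mM MgCl2, 2.5 ug/ml poly(dI-dC); 15 min compound preincubation; discontinuous kinetic read over 2 h at RT.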
TRb-SRC2 inh: inhibitors of human thyroid hormone receptor beta-SRC2 interaction; TRbeta-SRC2 peptide binding, fluorescence polarization; receptor liganded with 1 µM T3; Potency, µM (doses to about 106 µM), for inactives: top-dose activity change, negative = inhibition, hits mostly inhibitors; actives 0.065% (n = 280,000); AID 1469;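 also: plate controls were bound peptide for no effect and peptide without receptor for full effect; nearly all actives have a fitted effect of over 50% in size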
Target sequence (P10828 whole entry, looked up): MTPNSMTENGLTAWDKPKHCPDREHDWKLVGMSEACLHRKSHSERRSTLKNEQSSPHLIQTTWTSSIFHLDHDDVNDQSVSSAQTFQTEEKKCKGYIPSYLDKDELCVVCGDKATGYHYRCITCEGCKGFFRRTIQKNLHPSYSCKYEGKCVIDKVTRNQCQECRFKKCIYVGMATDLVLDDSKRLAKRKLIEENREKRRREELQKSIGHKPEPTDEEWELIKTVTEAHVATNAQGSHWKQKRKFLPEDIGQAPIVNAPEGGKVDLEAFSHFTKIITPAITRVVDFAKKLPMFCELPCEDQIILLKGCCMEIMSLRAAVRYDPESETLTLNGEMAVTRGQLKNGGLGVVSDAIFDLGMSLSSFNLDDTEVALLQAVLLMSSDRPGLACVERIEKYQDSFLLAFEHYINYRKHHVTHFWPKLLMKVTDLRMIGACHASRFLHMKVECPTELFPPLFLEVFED
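Decrease in fluorescence polarization of 20 nM Texas Red SRC2 coactivator peptide flagged inhibition of its binding to 0.6 uM TRb LBD; 1 uM T3 included, incubation 5 hr, ex 555/em 632 nm.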
TexasRed fluor: Texas Red fluorescence interference in TRb-SRC2 counter-screen | Potency, µM (series often up to 106 µM), for the others: at the highest dose fluorescence change, negative = quenching | TRb/SRC2 Texas Red total fluorescence interference | actives 0.29% (n = 280,000); active = well fitted curve in either direction with a large enough effect; inconclusive = small, poorly fitted or top-dose-only effect; also: % is scaled to controls: 0 for no effect and ±100 for the full control effect
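Flags fluorescent or light-absorbing compounds by total fluorescence, S + 2P, at 555 nm excitation and 632 nm emission. Mixture: 20 nM Texas Red SRC2 peptide, 0.6 uM human TRb LBD, 1 uM T3, 5% DMSO; compound exposure 5 h at ambient temperature.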
GoLoco inh red: blocks human Gai1 binding to RGS12 GoLoco peptide, red readout. actives 0.44% (n = 230,000). AID 880. P63096. Gai1:RGS12 GoLoco peptide FP, rhodamine, 10 min. Potency, µM (series often up to 61.6 µM), without a hit: top-dose activity, negative = inhibition, hits mostly inhibitors; active = well fitted inhibition curve with a large enough effect, not every such curve was filed as active; inactive = no such curve, though single readings can be large or run the other way; also: % is scaled to controls: 0 for no effect and ±100 for the full control effect; nearly all actives have a fitted effect of over 30% in size
ERG Ets-DNA blk: inhibitors of human ERG Ets domain-DNA interaction | AID 624246 | fluorescence polarization, His-ERG Ets domain / labelled DNA | actives 0.028% (n = 370,000) | Potency, µM (series often up to 76.9 µM), for inactives: top-dose FP activity, negative = inhibition, most hits filed as inhibitors; active = well fitted inhibition curve with a large enough effect in the polarisation, with a control signal flat; inconclusive = small, poorly fitted or top-dose-only effect, or effect the other way, or a change in a side signal; inactive = no such curve, though single readings can be large or run the other way; the % refers to the polarisation;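 also: polarization taken with two DNA probes labelled with fluorescein and Texas red; % of control where 0% means no effect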
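His-tagged ERG Ets domain (1 uM in the protein solution; 300mM KCl, 50mM Tris-HCl, 1mM EDTA, 1mM DTT, pH 7.5) received compound, then a probe mix of 5 nM fluorescein-DNA and 100nM Texas-615-DNA. Fluorescence polarization was read for both dyes.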
An asterisk follows results filed as active; i = inactive; u = inconclusive; x = no result shown; ! = not active in a repeat; [ ] = dose if it differs, or a comment. This is a sample that favours compounds with a hit; in the whole collection about 0.71% have one here. Unless noted, calls follow the shape of the dose curve; as a rule, active = well fitted curve in the direction sought with a large enough effect; inconclusive = small, poorly fitted or top-dose-only effect, or another doubt; inactive = no such curve, though single readings can be large; an effect the other way counts as inactive or inconclusive. Potency is read from the fitted curve at half-maximal effect.

SMILES | BLM inh | RECQ1 inh | TRb-SRC2 inh | TexasRed fluor | GoLoco inh red | ERG Ets-DNA blk
CC(=O)OCC1OC(C#Cc2ccc(Cl)cc2)C=CC1OC(C)=O (configuration not stated) | 1%[12.4 µM] | -4%[11.5 µM] | 0%[11.2 µM] | -3%[11.2 µM] | x | x
O=C(COC(=O)C1CC2C=CC1C2)NCc1ccco1 (configuration not stated) | u | 22µM* | -2% | -5% | -3% | -6%
O=C(O)c1cccc(C[C@H](Br)C(=O)O)c1 | x | x | x | x | 2%[14.2 µM] | x
O=[N+]([O-])c1ccccc1OCCOc1ccccc1[N+](=O)[O-] | 0% | 40µM* | 7% | -1% | 5% | -5%
CCOC(=O)CCSCC(=O)Nc1nnc(C)s1 | -3% | -6% | -1% | 0% | 6% | 5%
Cc1ccc(N2C(=O)C3CC(c4ccccc4)=C4C5C=CC(C6C(=O)N(c7ccc(C)cc7C)C(=O)C56)C4C3C2=O)c(C)c1 (configuration not stated) | -10% | -11% | -3% | 1% | 32µM* | -6%
CCc1ccc(-n2c(SCC(=O)N3CCC(C(=O)O)CC3)nnc2-c2ccncc2)cc1 | 0% | i | 5% | -2% | 8% | -3%
CCOC(=O)c1c(-c2ccccc2)oc2ccc(NS(=O)(=O)c3ccc(C)cc3)cc12 | -17% | x | -12% | 40µM*[quencher] | x | 6%
COc1ccc(OC)c(CNC(=O)c2cc(-c3ccc(Cl)s3)nc3ccccc23)c1 | -3% | x | -1% | u | x | 10%
C/C=C\C1=C(CO)[C@H](O)[C@H]2O[C@H]2[C@H]1O | 3%[12.4 µM] | i[11.5 µM] | -7%[11.2 µM] | -1%[11.2 µM] | x | x
COc1ccc(-c2cc(=O)oc3c(O)c(O)ccc23)cc1 | 10µM* | x | x | x | x | 5%
CCOC(=O)c1c(S(=O)(=O)NCC(=O)N2CCN(c3cccc(Cl)c3)CC2)c(C)n(C)c1C | 1% | x | -23% | 0.35µM*[quencher] | x | -2%
O=C(Nc1nnc(S(=O)(=O)N2CCCCC2)s1)c1ccc(F)cc1 | -11% | x | -12% | 100µM*[quencher] | x | -1%
CCCCc1nc2c(c3c1C[C@H](C)OC3)CN(C(=O)NCc1ccco1)CC2 | -2%[12.4 µM] | i[11.5 µM] | -3%[11.2 µM] | -3%[11.2 µM] | 1%[14.2 µM] | x
COc1cc(OC)cc(C(=O)NCC(=O)OCC(=O)N2c3ccccc3NC(=O)C2(C)C)c1 | -6% | -2% | -1% | 0% | 0% | 1%
CN(CC(=O)NCc1ccc(F)cc1)S(=O)(=O)c1ccc2[nH]c3c(c2c1)CCCC3 | -7% | x | -7% | 18µM*[quencher] | x | 3%
N#C/C(=C\Nc1ccc2cn[nH]c2c1)c1nc(-c2ccc(Cl)cc2)cs1 | -16% | -11% | 71µM* | u | 82% | 10%
COc1ccc(C2CC(c3ccccc3)=NN2C(=O)COC(=O)c2cc(S(=O)(=O)N3CCOCC3)ccc2Cl)cc1 (configuration not stated) | 3% | 4% | 5%[53 µM] | -3%[53 µM] | 13µM* | x
CCCNC(=O)Cn1c(=O)n(C)c2ccccc21 | -4% | 0% | 32µM* | 45µM*[fluorescent] | 0% | -4%
CCOC(=O)N1CCN(Cc2nc3cc(NC(=O)c4ccccc4OC)ccc3n2C(C)C)CC1 | -2% | x | -3% | 8% | x | 1%
COc1ccc(N=Nc2nc3cc(Br)c(Br)cc3n2C)c(OC)c1 | -21% | 5% | 9% | 0% | 1.6µM* | -21%
CC(NC(=O)Cc1ccccc1)c1ccccc1 (configuration not stated) | 0% | x | x | x | x | 1%
O=C(/C=C/c1ccco1)Nc1ccc(CN2CCOCC2)cc1 | -2% | 19% | 5% | 3% | 5% | 10%
O=c1n(Cc2ccc([N+](=O)[O-])cc2)c2ccccc2c2nc(-c3ccccc3)nn12 | -1% | x | -21% | 100µM*[quencher] | x | 5%
C[N+]12CCCCC1[C@@H](CO)CCC2 (some centres not stated) | 2% | -6% | -2% | -2% | 4.5µM* | -4%
SMILES | BLM inh | RECQ1 inh | TRb-SRC2 inh | TexasRed fluor | GoLoco inh red | ERG Ets-DNA blk
CC(=O)OCCn1c2nc(=O)[nH]c(=O)c-2nc2cc(C)c(C)cc21 | -3% | -5% | -7% | -6% | 14µM* | 35µM*
O=C(COc1ccccc1)NC(=S)Nc1cccc([N+](=O)[O-])c1 | 1% | -6% | u | 0.89µM*[quencher] | -3% | -1%
CC(C)C(=O)OCC(C)(C)C(O)C(C)C (configuration not stated) | x | x | 2%[201 µM] | 2%[201 µM] | x | x
CCOC(=O)Cc1ccc(NC(=O)N(Cc2ccc(CC)cc2)Cc2cn[nH]c2-c2ccc(OC)cc2)cc1 | -10% | x | 3% | -1% | x | 1%
C=CCn1c(SCC(=O)NCC2CCCO2)nc2scc(-c3ccc(OC)cc3)c2c1=O (configuration not stated) | -4% | x | x | x | x | -1%
Cc1ccc(C2CC(=O)Oc3cc4c(cc32)OCO4)cc1 (configuration not stated) | -18%[75.6 µM] | 32µM* | 2% | -4% | 14%[88.7 µM] | x
CC(=O)OC[C@@H]1O[C@@H](O/N=C2/C[C@@H](O)[C@@H](O)[C@@H]3[C@H]4C(=O)N(c5ccc(F)cc5F)C(=O)[C@@H]4CC[C@H]23)[C@H](OC(C)=O)[C@H](OC(C)=O)[C@@H]1OC(C)=O | 1%[12.4 µM] | 15%[11.5 µM] | 0%[11.2 µM] | 7%[11.2 µM] | x | x
Fc1cccc(F)c1/C=C/c1ccc2ccccc2n1 | -2% | 0% | 4% | -5% | x | -3%
O=C(NCCc1csc(-c2ccc(F)cc2)n1)c1c(F)cccc1Cl | -3% | x | -12% | 0.0002µM*[quencher] | x | -1%
O=S(=O)(c1ccc(NC(=S)Nc2ccccc2)cc1)N1CCOCC1 | -2% | -1% | 4% | -1% | 10% | -6%
C=CCc1ccccc1OCC(O)CN1CCN(c2ccccc2)CC1 (configuration not stated) | -5% | x | u | 1.6µM*[quencher] | x | -1%
Cc1cccc(/N=C/c2c(O)cc(C)oc2=O)n1 | -3% | 28µM* | 3% | 7% | 173% | 15%
CN(CC(=O)Nc1ccc(Cl)c(C(F)(F)F)c1)C(=O)Cn1cc([N+](=O)[O-])ccc1=O | x | x | x | x | x | 25µM*
CC(=O)CC(=O)Nc1ccccc1C | x | x | -2%[201 µM] | -5%[201 µM] | x | x
C[C@]12C[C@@](C)(C=C1/C=C/c1ccccc1)C(=O)C[C@H]2c1ccccc1 | -2% | -5% | 6% | 0% | 1% | x
Cc1nnc(NN)n(N)c1=O | -2% | 19% | -2% | -1% | 8.9µM* | 10%
COC(=O)c1cc(-c2ccccc2)sc1N | -6% | -2% | -2% | -8% | 2% | 4%
CCSc1ncc(Cl)c(C(=O)Nc2nc3ccc(S(C)(=O)=O)cc3s2)n1 | 4% | x | -9%[53 µM] | 35µM*[quencher] | x | 6%
